Reference: PubChem BioAssay
The source made the active and inactive calls. Unless noted, no stated cut-off is given here; in the data, active means inhibition above about 80%; inactive means the rest.

Tests used:
[1] = growth inhibition, single agent or in combination, cell-based, chromothripsis tumors, cisplatin or BGB combos (AID 1671449); details: LFS_MB_P medulloblastoma cells;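 further: cells exposed for 96 hours; 0% = vehicle DMSO and 100% = killing by high DMSO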
[2] = growth inhibition, single agent and combos, cell-based, chromothripsis tumors, cisplatin or BGB combos (AID 1671450); details: HDN33 neuroblastoma cells, stronger effect = higher value;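 further: cells exposed to compound for four days; 0% = vehicle DMSO and 100% = cell killing by high DMSO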
[3] = growth inhibition, single agents and combos, ICB984, cell-based, cisplatin or BGB combos, synergistic combos for chromothripsis tumors (AID 1671451; call rule not given here;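 further: cells exposed for 96 hours before readout; 0% = vehicle DMSO and 100% = killing by high DMSO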); details: ICB984 medulloblastoma cells, drug combinations, stronger effect = higher value
[4] = growth inhibition, single agents and combos, LFS_MB_1R, cell-based, cisplatin or BGB combos, synergistic combos for chromothripsis tumors (AID 1671452); details: LFS_MB_1R medulloblastoma cells, stronger effect = higher value;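 further: cells exposed for 96 hours before readout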
[5] = growth inhibition, single agents and combos, HTB85, cell-based, BGB or cisplatin IC20 combos, synergistic combos for chromothripsis tumors (AID 1671453); details: HTB85 osteosarcoma cells, drug combinations, stronger effect = higher value;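 further: cells exposed for 96 hours before readout; 0% = vehicle DMSO and 100% = high DMSO killing control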
[6] = growth inhibition, single agents and combos, CRL2098, cell-based, BGB or cisplatin IC20 combos, synergistic combos for chromothripsis tumors (AID 1671454); details: CRL2098 osteosarcoma cells, drug combinations, stronger effect = higher value;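 further: cells exposed for 96 h before readout; 0% = vehicle DMSO and 100% = killing by high DMSO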
[7] = growth inhibition, single agents and combos, HD-MB03, cell-based, BGB or cisplatin IC20 combos, synergistic combos for chromothripsis tumors (AID 1671455; in the data active means inhibition above about 83%;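 further: 0% = vehicle DMSO and 100% = high DMSO as cytotoxic control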); details: HD-MB03 medulloblastoma cells, stronger effect = higher value
[8] = growth inhibition, single agents and combos, UWB1.289, cell-based, BGB or cisplatin combos, synergistic combos for chromothripsis tumors (AID 1671456); details: UWB1.289 ovarian carcinoma cells, stronger effect = higher value;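 further: cells exposed to compound for four days; 0% = vehicle DMSO and 100% = killing by high DMSO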
[9] = growth inhibition, single agents and combos, LFS_MB_2R, cell-based, cisplatin combos, synergistic combos for chromothripsis tumors (AID 1671457); details: LFS_MB_2R medulloblastoma cells, stronger effect = higher value;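 further: cells exposed to compound for four days before readout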
[10] = growth inhibition, MDA-MB-436, cell-based, BGB or cisplatin combos, synergistic combos for chromothripsis tumors (AID 1671458; call rule not given here;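 further: cells exposed for 96 hours; 0% = vehicle DMSO and 100% = killing by high DMSO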); details: MDA-MB-436 breast carcinoma growth inhibition, drug combinations, stronger effect = higher value
[11] = UWB1.289_BRCA1 ovarian cancer growth, cell-based, BGB or cisplatin combinations (AID 1671459); details: UWB1.289 BRCA1 ovarian carcinoma, drug combinations, stronger effect = higher value
[12] = drug combination toxicity in non-malignant astrocytes – cell-based, BGB or cisplatin IC20 combos, cytotoxicity control for chromothriptic childhood tumor combination screen (AID 1671460); details: Human astrocytes, viability inhibition, drug combinations, at 0.5 µM, stronger effect = higher value;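 further: cells exposed to compounds for 96 hours before viability readout; 0% = vehicle and 100% = killing control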
[13] = BT084 cell growth, single and combined drugs, ICGC_MB145, cisplatin and BGB IC40 combos (AID 1671461); details: BT084 medulloblastoma cells, drug combinations, stronger effect = higher value;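 further: cells exposed to drugs for 96 hours; 0% = vehicle DMSO and 100% = high DMSO full killing control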
[14] = RCMB18 cell growth, single agent and combined, cisplatin and BGB IC40 combos (AID 1671462); details: RCMB18 medulloblastoma cells, stronger effect = higher value;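 further: cells exposed to compound for four days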
[15] = CRL1545 cell growth, single agent and combined, cisplatin and BGB IC20 combos (AID 1671464); details: CRL1545 osteosarcoma cells, stronger effect = higher value;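 further: cells exposed to compound for 96 hours before readout; 0% = vehicle DMSO and 100% = high DMSO killing control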
[16] = measured here: combination with BGB IC40, at 0.05 µM
[17] = measured here: with BGB IC20 combination, at 0.5 µM
[18] = measured here: with cisplatin IC20 combination, at 0.5 µM
[19] = measured here: combination with cisplatin, at 0.5 µM
[20] = measured here: combination with cisplatin, at 5 µM

SMILES: CC(C)c1ccc(-c2cc(=O)c3ccccc3o2)cc1
- inhibition ([1]; at 0.5 µM, stronger effect = higher value): -1.02% (inactive)
- inhibition ([1]; measured here: combination with BGB IC20, at 0.005 µM): -13.4%
- inhibition ([1]; measured here: combination with BGB IC40, at 0.005 µM): -27.4%
- inhibition [1, 16]: 8.34%
- inhibition ([1]; measured here: combination with cisplatin, at 0.5 µM, stronger effect = higher value): 64.5%
- inhibition ([1]; measured here: combination with cisplatin, at 5 µM, stronger effect = higher value): 60.2%
- inhibition ([2]; BGB combo, at 5 µM): 30.8%
- inhibition ([2]; at 0.5 µM): -12.3% (inactive)
- inhibition ([2]; cisplatin combo, at 5 µM): 30.4%
- inhibition [2, 17]: -6.46%
- inhibition [2, 18]: -22.2%
- inhibition ([2]; single agent, at 5 µM): 42.1%
- inhibition ([3]; BGB IC20 combo, at 0.005 µM): 5.4%
- inhibition ([3]; BGB IC40 combo, at 0.005 µM): -31.5%
- inhibition ([3]; BGB IC40 combo, at 0.05 µM): 14.8%
- inhibition ([3]; at 0.5 µM): -18.8% (inactive)
- inhibition ([3]; cisplatin combo, at 0.05 µM): 11.4%
- inhibition ([3]; cisplatin combo, at 0.5 µM): -24.5%
- inhibition ([3]; cisplatin combo, at 5 µM): -45%
- inhibition ([3]; measured here: 5 uM single agent, at 5 µM): -10.3%
- inhibition ([4]; at 0.5 µM): -36.4% (inactive)
- inhibition [4, 16]: -28.3%
- inhibition [4, 19]: -81.6%
- inhibition [4, 20]: 18.3%
- inhibition ([5]; at 0.5 µM): -40.2% (inactive)
- inhibition ([5]; measured here: with BGB IC20, at 0.5 µM): -39.8%
- inhibition ([5]; measured here: with BGB IC20, at 5 µM): 1.8%
- inhibition ([5]; measured here: with cisplatin IC20, at 0.5 µM): -59.9%
- inhibition ([5]; measured here: with cisplatin IC20, at 5 µM): 17.5%
- inhibition ([5]; single agent, at 5 µM): 16.9%
- inhibition ([6]; at 0.5 µM): -58.5% (inactive)
- inhibition ([6]; measured here: combination with BGB at IC20, at 0.5 µM): -35.3%
- inhibition ([6]; measured here: combination with cisplatin at IC20, at 0.5 µM): -37.3%
- inhibition ([7]; at 0.5 µM): -10% (inactive)
- inhibition ([7]; measured here: combo with BGB at IC20, at 0.5 µM): -14%
- inhibition ([7]; measured here: combo with cisplatin at IC20, at 0.5 µM): -4.48%
- inhibition ([8]; at 0.5 µM): -15.3% (inactive)
- inhibition ([8]; measured here: inhibition with BGB combination, at 0.05 µM): -31.9%
- inhibition ([8]; measured here: inhibition with cisplatin combination, at 0.05 µM): -16.9%
- inhibition ([9]; at 0.5 µM): -14.3% (inactive)
- inhibition [9, 19]: -16.1%
- inhibition [9, 20]: 41.6%
- inhibition ([10]; at 0.5 µM): -11.1% (inactive)
- inhibition ([10]; measured here: BGB combination, at 0.5 µM): -14.1%
- inhibition ([10]; measured here: BGB combination, at 5 µM): 27.2%
- inhibition ([10]; measured here: cisplatin combination, at 0.5 µM): -11.6%
- inhibition ([10]; measured here: cisplatin combination, at 5 µM): 22.8%
- inhibition ([11]; BGB combination, concentration series, at 5 µM): 43.9%
- inhibition ([11]; at 0.5 µM): -16.7% (inactive)
- inhibition ([11]; cisplatin combination, concentration series, at 5 µM): 32.9%
- inhibition [12]: -3.03% (inactive)
- inhibition ([12]; measured here: combo with BGB IC20): 2.13%
- inhibition ([12]; measured here: combo with cisplatin IC20): -6.48%
- inhibition ([13]; at 0.5 µM): -10.1% (inactive)
- inhibition ([13]; cisplatin combination, at 0.5 µM): -5.92%
- inhibition ([13]; cisplatin combination, at 5 µM): 41.9%
- inhibition ([13]; measured here: BGB IC40 combination 0.05 uM, at 0.05 µM): -23.7%
- inhibition ([13]; single agent, at 5 µM): 42.7%
- inhibition ([14]; at 0.5 µM): -14% (inactive)
- inhibition ([14]; cisplatin combo, at 5 µM): 35.3%
- inhibition ([14]; measured here: BGB IC40 combination, at 0.05 µM): -32.1%
- inhibition [14, 19]: -17.3%
- inhibition ([14]; single agent, at 5 µM): 35%
- inhibition ([15]; at 0.5 µM): -29.6% (inactive)
- inhibition [15, 17]: -34%
- inhibition [15, 18]: -27.5%
- inhibition ([15]; single agent, at 0.05 µM): -43.4%
- inhibition ([15]; single agent, at 5 µM): 26.5%
